Compound activity deposited in PubChem BioAssay by Center for Chemical Genomics, University of Michigan.
Dicer inh = blocks human Dicer maturation of pre-miR-21; actives 6% (n = 47,000); z-score at 25 µM; Q9UPY3; AID 1347074; cat-ELCCA pre-miR-21 Dicer processing, chemiluminescence; stronger effect = higher value; in the data active = z-score above about 3, passing the limit was not always enough;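 note: higher signal means more uncleaved substrate so more Dicer inhibition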
Target sequence (Q9UPY3 whole entry, looked up): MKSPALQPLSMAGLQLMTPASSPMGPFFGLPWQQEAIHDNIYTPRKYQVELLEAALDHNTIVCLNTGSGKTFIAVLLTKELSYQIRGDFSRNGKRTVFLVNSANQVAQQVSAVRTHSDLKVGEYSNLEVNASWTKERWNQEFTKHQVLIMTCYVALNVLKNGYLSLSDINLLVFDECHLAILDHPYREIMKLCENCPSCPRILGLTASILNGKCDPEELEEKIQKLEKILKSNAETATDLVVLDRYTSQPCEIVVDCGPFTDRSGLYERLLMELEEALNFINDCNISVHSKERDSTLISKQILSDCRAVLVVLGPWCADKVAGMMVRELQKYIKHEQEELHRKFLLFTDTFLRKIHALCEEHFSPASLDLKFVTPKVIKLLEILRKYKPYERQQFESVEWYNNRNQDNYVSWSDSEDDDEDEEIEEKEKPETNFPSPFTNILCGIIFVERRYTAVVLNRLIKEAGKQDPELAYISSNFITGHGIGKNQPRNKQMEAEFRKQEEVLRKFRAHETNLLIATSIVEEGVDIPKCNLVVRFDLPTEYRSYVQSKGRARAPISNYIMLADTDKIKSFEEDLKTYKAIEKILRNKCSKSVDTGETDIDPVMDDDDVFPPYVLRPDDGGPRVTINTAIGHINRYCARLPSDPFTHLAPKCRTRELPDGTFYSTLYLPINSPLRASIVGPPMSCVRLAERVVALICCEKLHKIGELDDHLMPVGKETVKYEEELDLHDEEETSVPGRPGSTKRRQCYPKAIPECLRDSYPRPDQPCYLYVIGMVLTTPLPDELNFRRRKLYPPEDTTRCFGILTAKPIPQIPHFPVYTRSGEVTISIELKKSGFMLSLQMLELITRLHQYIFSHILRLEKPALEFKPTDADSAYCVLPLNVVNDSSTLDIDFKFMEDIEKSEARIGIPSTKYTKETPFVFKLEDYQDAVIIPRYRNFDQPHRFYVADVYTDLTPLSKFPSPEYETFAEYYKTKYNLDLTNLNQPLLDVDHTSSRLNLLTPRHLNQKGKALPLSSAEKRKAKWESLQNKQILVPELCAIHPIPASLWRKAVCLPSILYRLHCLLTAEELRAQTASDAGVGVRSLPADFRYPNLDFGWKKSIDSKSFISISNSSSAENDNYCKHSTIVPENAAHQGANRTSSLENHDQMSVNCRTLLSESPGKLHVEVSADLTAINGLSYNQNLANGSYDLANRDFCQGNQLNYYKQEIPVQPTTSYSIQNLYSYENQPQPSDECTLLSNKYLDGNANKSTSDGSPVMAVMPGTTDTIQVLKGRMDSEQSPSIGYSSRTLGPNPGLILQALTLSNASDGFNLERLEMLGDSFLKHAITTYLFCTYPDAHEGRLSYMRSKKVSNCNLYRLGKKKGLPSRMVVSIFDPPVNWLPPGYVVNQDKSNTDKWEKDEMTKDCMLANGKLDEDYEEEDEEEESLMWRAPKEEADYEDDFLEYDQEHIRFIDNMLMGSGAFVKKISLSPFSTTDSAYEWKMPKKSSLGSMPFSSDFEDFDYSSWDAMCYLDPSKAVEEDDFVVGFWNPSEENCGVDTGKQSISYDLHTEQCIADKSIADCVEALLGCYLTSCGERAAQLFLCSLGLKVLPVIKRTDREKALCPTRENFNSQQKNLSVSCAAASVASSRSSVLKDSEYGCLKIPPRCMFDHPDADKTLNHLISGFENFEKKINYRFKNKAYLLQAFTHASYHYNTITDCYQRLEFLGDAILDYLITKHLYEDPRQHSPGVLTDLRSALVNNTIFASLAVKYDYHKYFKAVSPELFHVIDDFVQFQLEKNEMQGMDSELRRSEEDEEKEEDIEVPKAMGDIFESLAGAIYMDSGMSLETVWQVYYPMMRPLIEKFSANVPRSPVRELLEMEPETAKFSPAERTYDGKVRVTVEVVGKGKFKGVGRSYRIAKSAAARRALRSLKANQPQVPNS
Hits are given with their value; n = inactive. Many of the other results were omitted from the sample, so hits are more common in it than they were.

SMILES | Dicer inh
N#Cc1ccc(NC(=O)c2c(F)cccc2F)cc1C(F)(F)F | n
C[C@H](N)Cc1cccc(C(F)(F)F)c1 | n
C[C@@H]1O[C@H](C[N+](C)(C)C)C[C@H]1O | n
C=CCSc1nnc(OC(=O)N(C)C)n1-c1ccc(Cl)cc1 | n
CS/C(=N\C(N)=N/[N+](=O)[O-])Nc1ccc(C)c(C)c1 | n
CC(=O)Nc1ccc(C#N)c(C(F)(F)F)c1 | 5.6
CNC(=O)Oc1ccccc1OCC(=O)NCc1ccccc1Cl | n
CCC(COC(=O)c1cc(OC)c(OC)c(OC)c1)(c1ccccc1)N(C)C (stereo not given) | n
O=C1C(=Cc2ccco2)C(=O)N(c2ccccc2)C(=S)N1c1ccccc1 | 3.3
CCOC(=O)c1c(C)n(C2CC2)c2ccc(OC)cc12 | n
COc1ccc(CCNCC2CCCO2)cc1 (stereo not given) | n
C[N+](C)(C)CCOC(=O)CBr | n
OCCC1CNCCN1Cc1c(F)cccc1Cl (stereo not given) | n
Cc1nn(Cc2ccccc2Cl)c(=N)s1 | n
c1ccc(C2(c3ccccc3)CC2C2=NCCN2)cc1 (stereo not given) | n
Cc1cc([C@@H]2CCCN2C)on1 | n
CC(O)(CS(=O)(=O)c1ccc(F)cc1)C(=O)Nc1ccc(C#N)c(C(F)(F)F)c1 (stereo not given) | n
